Screening data (PubChem BioAssay)
Rows were chosen to be rich in hits. Some 1.4% of all compounds tested hit in one or more screens of this group.
p53 reactivation = re-activators of mutant p53. 320,000 tested, 0.063% active. Potency, µM (series often up to 92.2 µM), most hits filed as activators. H1299 p53-A138V BP100-luciferase reporter, luminescence, 24 h; note: nearly all actives have a fitted effect of over 45% in size
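p53-null H1299 cells stably carrying temperature-sensitive p53-A138V and a BP100-luciferase reporter were pinned with compounds (4-point, 1:5 series) and held 24 hrs at 37 deg C. Luminescence was read 10 min after detection reagent.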
ALOX12 inh = ALOX12 (human) lipoxygenase inhibition; P18054; purified 12hLO, xylenol orange hydroperoxide absorbance; Potency, µM (highest dose often 108 µM), usual class: inhibitors; 580,000 tested, 1.1% active
Target sequence (P18054 whole entry, looked up): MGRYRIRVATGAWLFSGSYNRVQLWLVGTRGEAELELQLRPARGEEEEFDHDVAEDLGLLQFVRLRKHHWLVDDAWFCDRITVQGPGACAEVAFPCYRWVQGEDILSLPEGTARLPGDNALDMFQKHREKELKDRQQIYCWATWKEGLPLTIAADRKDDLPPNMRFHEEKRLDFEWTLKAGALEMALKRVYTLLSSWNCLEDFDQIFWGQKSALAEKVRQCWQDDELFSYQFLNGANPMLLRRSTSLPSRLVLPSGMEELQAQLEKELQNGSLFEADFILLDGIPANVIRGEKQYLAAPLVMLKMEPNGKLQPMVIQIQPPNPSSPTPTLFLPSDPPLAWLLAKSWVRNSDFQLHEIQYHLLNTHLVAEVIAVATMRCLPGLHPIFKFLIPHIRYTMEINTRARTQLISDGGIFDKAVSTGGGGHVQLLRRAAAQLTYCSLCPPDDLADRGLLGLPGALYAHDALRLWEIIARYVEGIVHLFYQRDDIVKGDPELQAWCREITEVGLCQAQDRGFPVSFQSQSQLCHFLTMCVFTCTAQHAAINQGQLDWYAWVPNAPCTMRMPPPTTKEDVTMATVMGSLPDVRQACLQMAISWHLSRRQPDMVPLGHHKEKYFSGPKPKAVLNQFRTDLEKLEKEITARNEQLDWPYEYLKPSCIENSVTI
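Hydroperoxide product was detected by ferrous iron/xylenol orange as the 573 to 405 nm absorbance ratio. Arachidonic acid at 40 uM (final) was turned over for 30 min at room temperature by 150 nM human 12hLO, pH 7.0 Hepes buffer, after 15 min compound preincubation.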
ASM inhibitor = human S-ASM enzyme inhibition; 340,000 tested, 0.006% active; Potency, µM (doses to about 57.5 µM), hits mostly inhibitors; placental ASM, HMU-PC fluorogenic substrate, 60 min
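HMU-PC0 cleavage (9 uM final) by human placental ASM, 60 min at 37 °C following 10 min compound exposure at RT; stopped at pH 10, fluorescence Ex 386/Em 447 nm.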
PINK1 expr mod = PINK1 expression modulation; PINK1 immunofluorescence, high-content cytometry, 24 h; Potency, µM (doses to about 76.6 µM), hits mostly activators; 410,000 tested, 0.2% active; active = well fitted activation curve with a large enough effect; inconclusive = small, poorly fitted or top-dose-only effect; cell line not stated here; note: nearly all actives have a fitted effect of over 65% in size
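Compound titrations (5 concentrations, 24 h) on a stable cell line; DMSO and CCCP controls. Endpoint: fixed-cell PINK1 immunofluorescence with mitochondrial, cell and nuclear markers, scanned by microplate cytometer.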
CCT modulator = modulators of cytosolic chaperonin (CCT/TRiC) activity; purified chaperonin ATPase assay, HTRF ADP detection, 30 min; activity change, % (concentration not given with the values), hits read low; 360,000 tested, 0.3% active; in the data active = activity change below about -30%
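Nucleotide hydrolysis assay: TRiC at 20–40 nM final (set by batch activity) with 10 uM ATP, 30 min at 37 °C, in presence of 76 uM compound. Detection by competitive ADP HTRF, 30 min ambient.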
Mm-Cpn inhibitor = M. maripaludis TRiC chaperonin inhibition; purified Mm-Cpn ATPase, ADP Transcreener TR-FRET; 330,000 tested, 0.031% active; Potency, µM (top dose mostly 76.9 µM), actives largely listed as inhibitors; note: nearly all actives have a fitted effect of over 80% in size
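Inhibition of chaperonin ATP hydrolysis is measured as reduced ADP production, detected by competitive TR-FRET in which signal falls with ADP. Final enzyme 25 nM and ATP 10 uM, reacted 30 min at 37°C.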
Numbers stand for hits; . = inactive; ? = inconclusive; / = not tested or not shown; ! = not confirmed by another sample. Unless noted, calls come from the whole dose curve; as a rule, active = well fitted curve in the direction sought with a large enough effect; inconclusive = small, poorly fitted or top-dose-only effect, or another doubt; inactive = no such curve, though single readings can be large; an effect the other way counts as inactive or inconclusive.

SMILES	p53 reactivation	ALOX12 inh	ASM inhibitor	PINK1 expr mod	CCT modulator	Mm-Cpn inhibitor
CCOC(=O)C1CCCN(Cc2ccc(OCc3ccccc3)c(OC)c2)C1 (configuration not stated)	.	0.56µM	.	.	.	.
O=C(NCCN1CCC(n2c(=O)[nH]c3ccccc32)CC1)c1ccc(F)cc1	/	35.5µM	/	.	.	/
O=c1cc(-c2ccncc2)oc2c(-c3ccccc3Oc3ccccc3)nccc12	/	32µM	/	/	/	/
CCc1nnc(NS(=O)(=O)c2ccc(NC(=S)NC(=O)/C=C/c3ccc(F)cc3)cc2)s1	.	10µM	.	.	.	.
COc1ccc(C(=O)NC2CCCCC2)cc1C	/	.	/	/	/	/
COc1ccc(/C=C2/CCCC(CN(C)C)C2=O)cc1 (configuration not stated)	/	?	.	.	.	/
CCn1nc([N+](=O)[O-])c(C(C#N)c2nc3cc(C(F)(F)F)ccc3s2)c(Cl)c1=O (configuration not stated)	.	?	.	?	.	.
O=C(O)c1ccccc1NC(c1ccccc1)c1ccc2cccnc2c1O (configuration not stated)	/	18µM	.	.	.	/
Cc1cncnc1C1CCN(c2cc(C3CC(N)C3)ncn2)CC1 (configuration not stated)	/	14µM	/	/	/	/
COc1ccc(C(=S)NCS(=O)(=O)c2ccc(C)cc2)cc1	.	16µM	.	.	.	.
CC(Oc1ccc(F)c(F)c1)C(=O)NCCC(=O)N1CCCCC1 (configuration not stated)	/	.	/	/	/	/
Cc1cccc(NC(=O)c2cccc(NC(=O)c3ccccc3)c2)n1	/	.	.	.	.	.
Cc1[nH]n(-c2ccccc2)c(=O)c1C(c1cccc([N+](=O)[O-])c1O)c1c(C)[nH]n(-c2ccccc2)c1=O	.	25µM	.	.	.	.
Cc1cccc2sc(NNC(=O)c3ccc(S(=O)(=O)N4CC(C)CC(C)C4)cc3)nc12 (configuration not stated)	.	?	.	40µM	.	.
CCOC(=O)/C(C)=C1\NC(C)(C)Cc2ccccc21	.	16µM	.	.	.	.
CCC(CC)NC(=O)Cn1cnc2c1c(=O)n(C)c(=O)n2C	/	.	/	/	/	/
Cc1csc(C(=O)O)c1NC(=O)c1c(Cl)cccc1Cl	.	?	.	.	-87	.
O=c1n(-c2ccncc2)nc2n1CCN(Cc1ccc(OC(F)(F)F)cc1)C2	/	.	/	/	/	/
CCOc1cc(C(=O)Nc2ccc(S(=O)(=O)Nc3nnc(CC)s3)cc2)cc(OCC)c1OCC	.	.	.	.	.	.
CC(=O)Nc1ccc(NC(=O)Cn2ccc3ccc(Cl)cc32)cc1	/	.	/	/	/	/
Cc1ccsc1C(=O)Nc1ccc(-c2nnc3n2CCCC3)cc1	/	.	/	/	/	/
COc1ccc2c(c1)C1=C(CC2)C(c2ccc(C)cc2)NC(=S)N1 (configuration not stated)	.	40µM	.	.	.	.
CC1(C)C2CC=C(/C=N/NC(=S)Nc3ccc(SC(F)F)cc3)C1C2 (configuration not stated)	/	32µM	/	/	/	/
CC(=O)Nc1ccc(Nc2nc(-c3ccc(NC(C)=O)cc3)cs2)cc1	/	.	/	/	/	/
C#CCNC(=O)C1CN(c2cccc(Cl)c2)C(=O)N1 (configuration not stated)	/	50.1µM!	/	/	/	/
SMILES	p53 reactivation	ALOX12 inh	ASM inhibitor	PINK1 expr mod	CCT modulator	Mm-Cpn inhibitor
COc1cccc(C(=O)OC(C)CN2CCCC2)c1 (configuration not stated)	.	.	.	.	.	.
O=C(C[C@H]1C[C@H](C(=O)N2CCCCC2)[C@@]2(CCc3ccccc3)c3[nH]c4cc(-c5ccco5)ccc4c3CCN2C1=O)NCCC1=CCCCC1	.	/	?	.	-89	.
CCOc1cc(/C=N/O)cc(Cl)c1OCC(=O)NN	/	.	/	/	/	/
OC(CC(O)c1ccccc1)c1ccccc1 (configuration not stated)	/	.	.	.	.	/
Cc1ccc([C@H]2C(C(=O)O)=C[C@@H](CC3CCCC3)N2S(=O)(=O)c2ccc(C)cc2)cc1	.	40µM	.	.	.	.
O=C(Nc1ccc2c(c1)CCC2)c1ccc(Br)cc1	/	.	/	/	/	/
CN(C)c1ccc(C=Nc2ccc(Nc3ccccc3)cc2)cc1	/	7.94µM	/	/	/	/
CC(C)(C)C(=O)NC(=S)Nc1ccc(S(=O)(=O)Nc2nccs2)cc1	.	45µM	.	.	.	.
CC(C)c1ccc(C(=O)O)c(O)c1	/	.	/	/	/	/
Cc1cccnc1NC(=S)Nc1ccc(F)cc1F	.	16µM	.	.	.	.
Cn1cnc(S(=O)(=O)N2CCN(c3ccccc3)CC2)c1	.	.	.	.	-78	.
CCCN(CCC)Cc1cc(=O)oc2cc(C)c(Cl)cc12	/	40µM	/	.	.	/
COc1ccc(CCNC(=O)c2csc(NC(C)C)n2)cc1	/	.	/	/	/	/
Cc1nn(-c2nc3c(c(=O)n(Cc4ccccc4Cl)c(=O)n3C)n2C)c(C)c1C	/	.	/	/	/	/
C/C(=N\NC(=S)NC(C)C)c1ccccc1	.	?	.	.	.	.
CCc1c(C)sc(NC(=O)CSc2nc3c(c(C(F)(F)F)n2)CCc2ccccc2-3)c1C#N	.	?	.	16µM	.	.
CCOc1cc(/C=C2/NC(=O)NC2=O)ccc1OCc1cccc(F)c1	/	.	/	/	/	/
Cc1nnc(N/N=C/c2cccc(C(F)(F)F)c2)n1N	.	.	.	.	.	.
O=C(O)CCN1C(=O)c2ccc(NC(=O)CSCc3ccccc3)cc2C1=O	.	.	.	.	.	.
Cc1ccc(C(=O)Nc2sccc2C#N)s1	/	50µM	/	/	/	/
CCN(CC)CCCNC(=O)c1nn(-c2cccc(OC)c2)c(=O)c2ccccc12	.	.	.	.	-76	.
N#Cc1ccc(NCCCNc2ccc(C#N)cn2)nc1	/	.	/	/	/	/
CCOc1ccccc1NC(=O)COC(=O)c1oc2ccc(Br)cc2c1C	/	.	/	/	/	/
CCN(CC)c1ccc(NC(=O)c2ccccc2F)cc1	40µM	?	.	.	.	.
COc1ccc(/C=C(/C#N)C(=O)Nc2ccccc2C(=O)O)cc1OC	/	.	/	/	/	/
COc1ccc(/C=N/S(=O)(=O)c2cccs2)cc1	.	.	.	/	.	.
CCCCCCCCCC(=O)Nc1c(C)cc(C)cc1C	/	.	/	/	/	/
